ERG-DNA inh = qHTS for Small Molecule Inhibitors of the ERG Ets/DNA interaction. Transcriptional regulator ERG (Homo sapiens), P11308. fluorescence polarization, His-ERG Ets domain / labelled DNA. Potency, µM (titrated, usually from 76.9 µM), inactives show at the top dose FP activity, negative = inhibition, actives largely listed as inhibitors. 370,000 tested, 0.028% active. AID 624246, 2012; active = well fitted inhibition curve with a large enough effect in the polarisation, with a control signal flat; inconclusive = small, poorly fitted or top-dose-only effect, or effect the other way, or a change in a side signal; inactive = no such curve, though single readings can be large or run the other way; the % refers to the polarisation;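 note: polarization taken with two DNA probes labelled with fluorescein and Texas red; potency is the fitted concentration of half-maximal effect; % of control where 0% means no effect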
Target sequence (P11308 whole entry, looked up, the tested form may be a part): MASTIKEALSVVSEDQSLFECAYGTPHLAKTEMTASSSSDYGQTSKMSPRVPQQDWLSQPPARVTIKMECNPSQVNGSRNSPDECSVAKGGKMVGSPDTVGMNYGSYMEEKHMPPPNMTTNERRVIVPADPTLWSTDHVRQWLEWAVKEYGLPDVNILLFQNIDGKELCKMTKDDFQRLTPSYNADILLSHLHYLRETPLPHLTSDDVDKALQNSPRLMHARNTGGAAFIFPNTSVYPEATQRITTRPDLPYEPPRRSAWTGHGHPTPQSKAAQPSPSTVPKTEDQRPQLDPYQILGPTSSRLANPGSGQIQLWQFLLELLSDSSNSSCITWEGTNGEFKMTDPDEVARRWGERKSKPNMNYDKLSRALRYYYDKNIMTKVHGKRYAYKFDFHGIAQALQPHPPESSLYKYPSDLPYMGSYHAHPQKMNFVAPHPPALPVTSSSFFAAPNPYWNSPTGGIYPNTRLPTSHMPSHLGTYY
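His-tagged ERG Ets domain (1 uM in the protein solution; 300mM KCl, 50mM Tris-HCl, 1mM EDTA, 1mM DTT, pH 7.5) received compound, then a probe mix of 5 nM fluorescein-DNA and 100nM Texas-615-DNA. Fluorescence polarization was read for both dyes.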
VP16 counter = VP16 counterscreen qHTS for inhibitors of ROR gamma transcriptional activity; Potency, µM (doses to about 53.6 µM), inactives show top-dose activity, negative = inhibition, usual class: inhibitors; AID 2546, 2010; 310,000 tested, 3.5% active; Drosophila S2 Gal4-VP16 UAS-luciferase, luminescence, 20 h;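 note: Gal4-VP16 expression switched on by copper sulfate through the metallothionein promoter; potency is the fitted concentration of half-maximal effect; % is set by controls: 0 for no effect and ±100 for the full control effect; nearly all actives have a fitted effect of over 50% in size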
RORgamma inh = qHTS for inhibitors of ROR gamma transcriptional activity | Potency, µM (titrated, usually from 53.6 µM), for the others: top-dose activity change, negative = inhibition, actives largely listed as inhibitors | Drosophila S2 Gal4-RORgamma UAS-luciferase reporter, 20 h | 310,000 tested, 5.4% active | Nuclear receptor ROR-gamma (Mus musculus), P51450; note: potency is the fitted concentration of half-maximal effect; % is set by controls: 0 for no effect and ±100 for the full control effect; nearly all actives have a fitted effect of over 60% in size
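Luciferase reporter read in Schneider cells carrying Gal4-RORγ (mouse) and UAS-Photinus luciferase; cells given compound 1 h before 700 uM copper sulfate induction, then incubated 20 h at ambient temperature.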
a7 integrin act = qHTS for Activators of Integrin-Mediated Alleviation for Muscular Dystrophy; alpha7betagal myoblasts, beta-gal FDG fluorescence, 48 h; Potency, µM (series often up to 38.3 µM), for inactives: top-dose activation, usual class: activators; 350,000 tested, 0.064% active;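 note: potency is the fitted concentration of half-maximal effect; 100% = response of the positive control SU9516; nearly all actives have a fitted effect of over 60% in size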
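Alpha7betagal+/- myoblasts (passage 13) were plated 16-24 hr, then exposed to compounds (1:260 dilution of DMSO stock) for 48 hours at 37C. After MPER lysis, β-galactosidase reporter activity was read as FDG fluorescence (ex 480/em 540) after 30 minutes.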
Giardia killer = Small Molecules that selectively kill Giardia lamblia: qHTS | Giardia lamblia trophozoite viability | activity change, % at 7.66 µM, hits read low | 340,000 tested, 0.15% active; in the data active = activity change below about -80%; inconclusive = between about -30% and that limit;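 note: parasites exposed to compound for two days anaerobically before the ATP read; % is set by controls: 0 for no effect and ±100 for the full control effect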
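Trophozoites 100 cells/well + cpd; 48 hrs, 37 deg C, anaerobic. ATPLite 1-Step added, 15-30 min RT, luminescence read (ATP-based viability).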
Starred values were filed as active, the others as inactive; ? = inconclusive; . = no result given; [ ] = dose if it differs, or a comment. The entries come from a sample that favours hits as a whole. Unless noted, calls come from the whole dose curve; as a rule, active = well fitted curve in the direction sought with a large enough effect; inconclusive = small, poorly fitted or top-dose-only effect, or another doubt; inactive = no such curve, though single readings can be large; an effect the other way counts as inactive or inconclusive.

SMILES	ERG-DNA inh	VP16 counter	RORgamma inh	a7 integrin act	Giardia killer
O=C(Nc1cc(Cl)cc(Cl)c1)c1ccc(F)c(S(=O)(=O)NCc2ccccc2Cl)c1	4.4%	.	.	.	.
CCC/C(C#Cc1ccsc1)=C1/c2ccccc2C(=O)N1c1ccccc1	12.5%	.	.	-27.2%	61.7
CC(=O)c1cc(-c2ccc(F)cc2)n(CCC(=O)NCc2ccc(C)cc2)c1C	-7.3%	.	.	.	.
COc1ccc(-c2csc3nc(-c4ccccc4OC)oc(=O)c23)cc1	0.8%	-19.1%	11.2µM*	-12.0%	4.8
COc1cc(OC)cc(C(=O)NNC(=O)C(=O)Nc2cc(OC)c(Cl)cc2OC)c1	-12.5%	-1.8%	7.94µM*	-14.5%	-21.6
Cc1nn(-c2ccccc2)c(C)c1/C=N/n1c(-c2ccc(Cl)cc2)n[nH]c1=S	-1.4%	8.91µM*	12.6µM*	-21.1%	-11.6
Cc1ccc2cccc(OCc3ccc(F)cc3)c2n1	-0.5%	?	?	-3.5%	19.8
CCN(CC)c1ccc(/C=N/NC(=O)c2c(Cl)c(C)nn2C)cc1	-2.5%	?	5.62µM*	-21.9%	-4.3
O=c1c2cc(Br)ccc2[nH]c(=S)n1Cc1ccccn1	17.5%	?	2.82µM*	-10.7%	-6.5
Cc1cccc(C)c1NC(=O)CN(C)C(C)C(=O)Nc1ccccc1-c1ccccc1 (centres undefined)	-16.4%	-9.6%	25.5%	34.0%	-11.3
O=C(Nc1ccc(NC(=O)c2ccccn2)cc1)C(=O)Nc1ccc2c(c1)OCCO2	-5.6%	-7.8%	?	-14.2%	10.8
CCc1cccc(CC)c1N(COC)C(=O)Cn1cnc2ccccc21	3.3%	15.3%	10µM*	0.0%	-10.3
CCc1ccc(/C=N/NC(=O)c2cc(C3CC3)nc3ccc(Br)cc23)s1	-1.9%	1.58µM*	2.24µM*	-53.8%	-0.1
COc1ccc(C(=O)Nc2ccc3ncccc3c2)cc1	8.1%	?	?	10.0%	?
COc1ccc(C(=O)NC(=S)N(C)C2CCCCC2)cc1	0.5%	3.98µM*	2µM*	2.7%	4.8
Cc1ccc2oc(-c3cccc(N)c3)nc2c1	-6.1%	?	11.2µM*	-7.8%	-8.1
O=c1c2cc(N3CCOCC3)ccc2[nH]c(=S)n1Cc1ccccc1Cl	-1.9%	?	?	-9.9%	-3.9
O=C(Nc1ccc(F)cc1)C1CCN(c2nc3ccccc3nc2C(F)(F)F)CC1	6.0%	.	.	.	.
CN(C)c1ccc(/C=N\NC(=O)c2cccc3cc[nH]c23)cc1	-3.4%	?	7.94µM*	-8.7%	-1.4
O=[N+]([O-])c1ccc(O)c(/C=N/n2c(-c3ccccc3)n[nH]c2=S)c1	10.5%	?	?	22.0%	-4.7
CCNC(=S)N=Nc1c(O)[nH]c2ccc(C(C)C)cc12	-7.7%	7.08µM*	2.82µM*	-39.9%	-14.2
CCCCNC(=S)N=Nc1c(O)[nH]c2ccccc12	3.5%	5.62µM*	2.24µM*	-4.2%	32.4
COc1ccccc1C(=O)OCc1cc(=O)n2nc(C3CCCCC3)sc2n1	-2.2%	.	.	.	.
CCOCCCn1c(=S)[nH]c2cc(C(=O)N3CCOCC3)ccc2c1=O	3.9%	-5.1%	-9.3%	2.7%	-16.3
CCCNS(=O)(=O)c1cc2c(cc1Br)CCN2C(=O)CC	-3.0%	.	.	-6.0%	-16.4
COc1cc(OC)cc(-c2cc3nc(C)c(CCC(=O)O)c(C)n3n2)c1	-3.2%	2.82µM*	0.708µM*	1.3%	8.2
C=C(C)/C=N/NC(=S)Nc1ccc(S(=O)(=O)N2CCOCC2)cc1	-5.7%	?	?	-31.2%	-23.2
COC(=O)C1CCN(C(=O)c2cc(S(=O)(=O)N3CCCCC3)ccc2Cl)CC1	-1.6%	.	.	-0.8%	8.1

High-throughput results (PubChem)
